# SMN2 splice up: SMN2 splice variant enhancement; HEK293 SMN2-luciferase splicing reporter, luminescence, 30-36 h; AID 1458; Potency, µM (doses to about 46.1 µM), hits mostly activators; actives 2.8% (n = 210,000); note: nearly all actives have a fitted effect of over 55% in size
#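 HEK293 cells carry an SMN2 minigene-luciferase reporter in which exon 7 inclusion puts luciferase in frame. Cells were seeded at 2000 cells/well, attached for 10-12 hours, then exposed to compounds for 30-36 hours at 37C before ONE-Glo luminescence.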
# KinaseGlo FLuc: Kinase-Glo luciferase inhibition (counter-screen); Q27757; Kinase-Glo luciferase, ATP luminescence, 8 min; Potency, µM (doses to about 38.3 µM), most hits filed as inhibitors; actives 0.28% (n = 200,000); AID 1379; note: nearly all actives have a fitted effect of over 60% in size
#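 Compounds were added to a substrate mix at pH 7.2 (50 mM imidazole, 10 uM ATP, within the enzyme's linear range), followed by Kinase-Glo detection reagent; luminescence was measured after 8 minutes at ambient temperature.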
# Rab9 promoter act: activators of Rab9 promoter; Huh7 Rab9 promoter-luciferase reporter, luminescence, 24 h; Potency, µM (series often up to 9.22 µM), hits mostly activators; actives 2.8% (n = 320,000); note: nearly all actives have a fitted effect of over 60% in size
#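 Quantitative HTS format; Huh7 Rab9-luciferase reporter cells (1500/well) receive compound 2 h post-plating, incubate 24 h at 37 °C, then get luciferase reagent for 10 min before luminescence reading.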
# ELG1 genotox: induces genotoxicity in HEK293T cells with luciferase-tagged ELG1 | HEK293T ELG1-luciferase reporter, luminescence, 16 h | Potency, µM (highest dose often 46 µM), usual class: activators | actives 1.3% (n = 330,000); note: nearly all actives have a fitted effect of over 60% in size
#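 Step 1: seed 2,000 HEK293T ELG1-luciferase cells per well. Step 2: add compound or DMSO, incubate 16 hr at 37 °C. Step 3: ONE-Glo, 30 min at room temperature, read luminescence.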
# FLuc counter: firefly luciferase modulation, counter-screen for miR-21 project | P08659 | actives 6.9% (n = 360,000) | Potency, µM (top dose mostly 57.5 µM), hits mostly inhibitors | purified FLuc, Km substrates, luminescence inhibition; note: nearly all actives have a fitted effect of over 55% in size
# Target sequence (P08659 whole entry, looked up): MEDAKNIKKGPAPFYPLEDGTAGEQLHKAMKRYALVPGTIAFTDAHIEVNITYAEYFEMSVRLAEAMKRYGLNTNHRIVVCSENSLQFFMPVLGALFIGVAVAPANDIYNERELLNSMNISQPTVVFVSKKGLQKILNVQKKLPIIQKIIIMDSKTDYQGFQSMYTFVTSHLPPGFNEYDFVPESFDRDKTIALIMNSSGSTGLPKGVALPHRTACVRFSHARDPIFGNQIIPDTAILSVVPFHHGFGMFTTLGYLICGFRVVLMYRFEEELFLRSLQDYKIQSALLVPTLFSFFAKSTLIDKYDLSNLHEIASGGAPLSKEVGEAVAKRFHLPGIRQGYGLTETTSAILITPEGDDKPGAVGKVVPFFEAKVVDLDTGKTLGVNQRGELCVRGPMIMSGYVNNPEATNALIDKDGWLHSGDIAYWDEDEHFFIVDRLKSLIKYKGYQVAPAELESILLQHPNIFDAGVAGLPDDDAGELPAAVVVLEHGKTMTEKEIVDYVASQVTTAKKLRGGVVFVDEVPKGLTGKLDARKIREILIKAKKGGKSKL
#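 Biochemical qHTS of compounds, final roughly 60 µM downward over six points, against 10 nM purified firefly luciferase using Km concentrations of substrates (10 uM D-luciferin, 10 uM ATP) in Tris acetate pH 7.5 buffer; luminescence output.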
# NPC1 promoter act: activators of NPC1 promoter. Huh7 NPC1 promoter luciferase reporter, 24 h. Potency, µM (doses to about 9.22 µM), most hits filed as activators. AID 485313. actives 2.4% (n = 320,000); note: nearly all actives have a fitted effect of over 60% in size
#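 Compounds in DMSO were transferred onto Huh7 NPC1-luciferase reporter cells pre-incubated 2 h; after 24 h at 37 °C, Amplite reagent was dispensed and luminescence recorded 10 min later.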
# A number is an active result; i = inactive; ? = inconclusive; nt = no result given; [ ] = dose if it differs, or a comment. Sampled rows, rich in hits. Any-hit rate of the full collection: about 7.3%. Calls come from the whole dose curve; as a rule, active = well fitted curve in the direction sought with a large enough effect; inconclusive = small, poorly fitted or top-dose-only effect, or another doubt; inactive = no such curve, though single readings can be large; an effect the other way counts as inactive or inconclusive.
SMILES,SMN2 splice up,KinaseGlo FLuc,Rab9 promoter act,ELG1 genotox,FLuc counter,NPC1 promoter act
COc1ccc(-n2c(C)cc(C(=O)CN3C(=O)NC4(CCCc5sccc54)C3=O)c2C)cc1 (stereo not given),i,i,i,i,i,i
FC(F)(F)c1cccc(-c2nc(-c3ccncc3)no2)c1,nt,nt,?,i,15.1µM,?
CC1(C)Cc2c(sc(NC(=O)Nc3ccccc3)c2C(N)=O)CO1,nt,nt,1.26µM,?,12µM,4.47µM
Clc1ccc(/C=N\Nc2ccccc2)cc1,nt,nt,i,?,16.9µM,i
Nc1c(-c2ccccc2)c(CSc2nc3ccccc3[nH]2)nn1-c1cccc(C(=O)O)c1,i,i,i,i,?,i
CCOCc1nnc(NC(=O)c2cc(C(=O)OC)cc([N+](=O)[O-])c2)s1,i,i,i,i,i,i
CCn1nnc(NC(=O)c2ccc(-c3ccc(Cl)cc3)o2)n1,i,i,i,?,17µM,i
COc1ccc(-c2ncncc2-c2ccc(OC)c(OC)c2)c(O)c1,nt,nt,i,i,i,i
COC(=O)C1=C(C)NC(=O)/C1=C\c1cc(C)n(-c2ccccc2C)c1C,i,i,i,i,16.9µM,i
CCOc1ccccc1NC1=C(Cl)C(=O)N(c2ccc(OC)cc2)C1=O,i,i,i,i,i,i
COc1cccc(C(=O)NNC(=O)c2ccccc2)c1,nt,nt,3.55µM,11.6µM,?,2.51µM
Cc1ccccc1-c1nc(Cc2ccc(Cl)cc2)no1,i,i,i,23µM,?,i
CC1CCCC(NC(=O)CN2C(=O)COc3ccccc32)C1C (stereo not given),nt,nt,i,i,i,i
O=C(c1cc(-c2ccc(F)cc2)nc2ccccc12)N1CCC1,nt,nt,nt,i,nt,nt
Cc1cc2nc(SCC(=O)Nc3ccccc3C(=O)O)[nH]c2cc1C,i,i,i,?,11µM,i
O=C(NC12CC3CC(CC(C3)C1)C2)c1ccc(-c2cccc(Cl)c2)o1,i,i,0.89µM,?,2.4µM,2.8µM
COc1ccc(-c2cc(C(F)(F)F)nc(SCC(=O)NCCN3CCOCC3)n2)cc1OC,i,i,i,i,i,i
CCc1ccc2nc(N3CCN(C(=O)C(C)(C)C)CC3)sc2c1,nt,nt,i,i,15.1µM,i
CCCC(NC(=O)COc1cc2c(c3oc(=O)c(C)c(C)c13)CCC(C)(C)O2)C(=O)O (stereo not given),nt,nt,i,i,i,i
N/C(=N\OC(=O)c1ccc2c(c1)OCO2)c1ccncc1,nt,nt,2.51µM,?,1.51µM,3.16µM
CC(C)(C)NC(=O)c1ccc(C(=O)NC(C)(C)C)cc1,nt,nt,i,i,i,i
N/C(=N\OC(=O)c1cccc(Br)c1)c1ccccc1,?,i,i,?,0.85µM,i
COc1ccc(NC(=S)NC(=O)c2ccc(Br)o2)cc1,8.91µM,i,3.16µM,?,9.53µM,?
Cc1ccc(NC(=O)CN2C(=O)NC(C)(c3ccccc3)C2=O)c(C)c1 (stereo not given),nt,nt,i,i,i,i
Cc1cc(C(=O)COC(=O)c2ccc(O)cc2O)c(C)n1C(C)C,nt,nt,3.5µM,i,4.8µM,3.5µM
SMILES,SMN2 splice up,KinaseGlo FLuc,Rab9 promoter act,ELG1 genotox,FLuc counter,NPC1 promoter act
COc1ccc(N=CC2=C(O)CCCC2=O)cc1,i,i,i,?,?,i
O=C(CSc1nnc(-c2cccnc2)s1)Nc1ccc(C(=O)O)cc1,i,i,i,i,i,i
COc1ccc(CCCC(=O)N/N=C/c2cccc(OC)c2O)cc1C,i,i,i,?,17µM,i
c1nnc(-c2ccc3c(c2)OCO3)o1,i,i,i,i,i,i
CC(C)(C)c1ccc2c(c1)OC(C(=O)N/N=C\c1ccccn1)CO2 (stereo not given),i,i,i,i,i,i
CCOc1cccc2cc(-c3nc(-c4ccc(Cl)cc4)c(C)s3)c(=O)oc12,nt,nt,nt,nt,i,nt
CCN(CC(=O)Nc1ccc(NC(C)=O)cc1)C(=O)c1cn(-c2ccccc2)nc1-c1cccs1,nt,nt,i,i,21.3µM,i
COC(=O)c1ccccc1NC(=O)CN1C(=O)COc2ccccc21,i,nt,nt,nt,i,nt
COc1ccc(CNC(=O)CSc2ncc(S(=O)(=O)c3ccc(Br)cc3)c(=O)[nH]2)cc1,i,nt,nt,nt,?,nt
O=C(NC(=S)N1CCOCC1)c1ccc(F)cc1,nt,nt,i,i,i,i
Cc1nc2cc(NC(=O)c3ccc([N+](=O)[O-])s3)ccc2s1,nt,nt,?,?,3.8µM,i
CCc1c(C)sc(NC(=O)c2cc(C)on2)c1C#N,i,i,?,?,12µM,?
O=S(=O)(CCSc1ccccn1)c1nc2ccccc2s1,11.2µM,i,i,i,i,i
COc1ccc(S(=O)(=O)NCC2CCCN(C(=O)c3ccco3)C2)cc1 (stereo not given),nt,i,i,i,i,i
COc1ccc(C(=O)NC2CCN(CC(=O)NC3CCCCC3)CC2)cc1,nt,nt,i,i,i,i
COC(=O)c1cc(NC(=O)Nc2ccccc2)ccc1Cl,?,i,i,i,15.1µM,i
O=C1CCCN1CCC(=O)N1CCCC(CO)(Cc2ccccc2)C1 (stereo not given),nt,nt,3.5µM,i[9.26 µM],17µM,?
O=C(Nc1ccc(Cc2ccc(NC(=O)N3CCOCC3)cc2)cc1)N1CCOCC1,i,i,i,i,?,i
COc1ccc(OC)c(/C(C)=N/Nc2ccc(C(=O)O)cc2)c1,nt,nt,i,?,i,i
COC(=O)c1cccc(NC(=O)C2COc3ccccc3O2)c1 (stereo not given),i,i,?,18µM,17µM,?
CCCCNC(=O)N(CC)c1c(N)n(Cc2ccccc2)c(=O)[nH]c1=O,i,i,i,i,i,i
Cc1ccc(C2NC(=O)NC3=C2CCc2ccccc23)cc1 (stereo not given),i,i,i,?,3.01µM,?
O=C(N/N=C/c1ccco1)Nc1ccccc1,nt,nt,3.98µM,?,19µM,3.16µM
Cc1ccsc1C(=O)OC1CCOC1=O (stereo not given),25µM,i,i,i,i,i
Cn1nc(C(=O)Nc2nc3ccccc3[nH]2)ccc1=O,12.6µM,i,2.24µM,i,16.9µM,?
SMILES,SMN2 splice up,KinaseGlo FLuc,Rab9 promoter act,ELG1 genotox,FLuc counter,NPC1 promoter act
CSc1ccc(Cc2ccc(Cl)cc2Cl)nn1,i,i,?,i,17µM,i
CCN(C(=O)c1ccccc1F)c1nc(-c2ccc(OC)cc2)cs1,nt,nt,2µM,?,8.5µM,3.2µM
COC(=O)c1ccc(Nc2cc(C)nc3ccc(C)cc23)cc1,nt,nt,i,i,i,i
Cc1cnc(NC(=O)CC2CCCC2)s1,17.8µM,i,?,?,?,?
CC(=O)Nc1cccc(Oc2cc(C#N)c(C#N)cc2N2CCCCCC2)c1,i,i,i,i,i,i
S=C(NCc1ccccc1)Nc1ccc2ccccc2c1,nt,nt,?,?,13µM,2.2µM
Cc1ccc2oc(C(=O)N(C)Cc3ccc(C)o3)c(C)c2c1,nt,nt,i,i,27µM,i
COc1ccccc1-c1cc(C(=O)N2CCCC2)no1,nt,nt,2µM,2.91µM,7.57µM,2.51µM

# Screens: PubChem, National Center for Advancing Translational Sciences (NCATS)
